# Source: PubChem BioAssay (Tox21)
# Records with an inconclusive call do not appear. The source made the active and inactive calls. Calls come from the whole dose curve; as a rule, active = well fitted cell-killing curve with a large enough effect in the repeat runs; inconclusive = weak or mixed curves, or effect the other way; inactive = flat fitted curve, though single readings scatter.
# Test: cAMP Responsive Elements (CRE) small molecule antagonists, cell-based qHTS assay: qHTS cell viability counter screen (AID 2060913); note: nearly all actives have a fitted effect of over 40% in size
# Conditions: CRE-bla HEK293T viability, CellTiter-Glo luminescence, 5 h; series mostly up to 92.4 µM; viability change, negative = cytotoxic: at the top concentration
# Description: U.S. Tox21 Program National Center for Advancing Translational Sciences [NCATS] Division of Preclinical Innovation [DPI] U.S. Environmental Protection Agency [EPA] National Institutes of Environmental Health Sciences [NIEHS] National Toxicology Program [NTP] U.S. Food and Drug Administration [FDA] Tox21 Assay Overview: CREB (cyclic-AMP Responsive Element Binding Protein) is a cellular transcription factor. It binds to certain DNA sequences called cAMP Responsive Elements (CRE) and regulates the transcription of the genes. […] This cell line can be used to find agonists/antagonists of the cyclic AMP signaling pathway. The activation of the report gene under culture conditions can be detected by fluorescence intensity. This cell line has been used to screen the Tox21 10K compound library to identify agonists that induce oxidative stress. The cytotoxicity of the Tox21 compound library against the CRE-bla cell line was tested in parallel by measuring the cell viability using CellTiter-Glo assay (Promega, Madison, WI) in the same wells.
# Tox21 Assay Protocol Summary: CRE-bla Hek 293T cells were suspended in assay medium (DMEM containing 10% dialyzed FBS, 0.1 mM NEAA, 1 mM sodium pyruvate and 25 mM HEPES) and dispensed at 2,000 cells/4 uL /well into 1536-well black wall/clear bottom plates using a Multidrop Combi (ThermoFisher Scientific, Waltham, MA) dispenser. After the assay plates were incubated at 37 C/5% CO2 for 18 hrs, 23 nL of compounds dissolved in DMSO, positive controls or DMSO only was transferred to the assay plate by a pintool workstation (Kalypsys, San Diego, CA), followed by addition of 1 uL of 1.25uM NKH477 (0.25 uM as final concentration) in assay medium using a Flying Reagent Dispenser (Aurora Discovery, San Diego, CA). The plates were incubated at 37 C and 5% CO2 for 3 hrs. Then 1 uL of LiveBLAzer B/G FRET substrate (Invitrogen, Carlsbad, CA) was added to each well using Bioraptr Flying Reagent Dispenser (FRD, Aurora Discovery, San Diego, CA). The plates were incubated at room temperature for 2 h, then fluorescence intensities were measured using an Envision plate reader (PerkinElmer, Shelton, CT) at Excitation 405nm, Emission 460nm and 530nm. The % activity was determined from the ratio of 460nm/530nm. For cell viability readout that measures cytotoxicity, 4 uL /well of CellTiter-Glo reagent was added into the assay plates using Bioraptr FRD. After 30 min incubation at room temperature, the luminescence intensity in the assay plates was measured using a ViewLux (PerkinElmer, Shelton, CT) plate reader.
# % is set by controls: 0 for no effect and ±100 for the full control effect; potency is the fitted concentration of half-maximal effect.
SMILES,"viability change, negative = cytotoxic",Potency
Clc1ccc2c(c1)CCc1cccnc1C2=C1CCNCC1,-2.83% [at 42.5 µM] (inactive),
Cc1nc(-c2ccc(Cl)cc2)oc1COC(C)(C)C(=O)O,-3.26% [at 42.5 µM] (inactive),
CC[C@]1(O)C[C@@H]2CN(CCc3c([nH]c4ccccc34)[C@@](C(=O)OC)(c3cc4c(cc3OC)N(C)[C@H]3[C@@](O)(C(=O)OC)[C@H](OC(C)=O)[C@]5(CC)C=CCN6CC[C@]43[C@@H]65)C2)C1,,inactive
NC(N)=NCCN1CCCCCCC1,0.247% [at 0.349 µM] (inactive),
O=C(O)Cc1c[nH]c2ccccc12,4.45% (inactive),
Nc1ccc2c(O)cc(S(=O)(=O)O)cc2c1,,inactive
CC(C)NC[C@@H](O)COc1ccc(CC(N)=O)cc1,3.24% [at 42.5 µM] (inactive),
C/C=C/C(=O)CC,6.92% [at 18.9 µM] (inactive),
NC1(c2ccc(-c3nc4ccn5c(=O)[nH]nc5c4cc3-c3ccccc3)cc2)CCC1,-11.2% [at 42.5 µM] (inactive),
CCC(=O)/C=C/c1ccc(OC)cc1,11.8% (inactive),
O=c1cccccc1O,6.45% (inactive),
O=CN(CCO)CCO,13.4% (inactive),
CCCCCN=C(N)N/N=C/c1c[nH]c2ccc(OC)cc12,,29.8 µM (active)
C=C(C)C(=O)OCCC[Si](Cl)(Cl)Cl,6.12% (inactive),
CCCOC(=O)C(C)O (stereo not given),-8.76% (inactive),
O=C[C@H](O)[C@H](O)[C@H](O)CO,-3.36% (inactive),
C[C@H](CN1CCCC1)C(=O)c1ccc(C(F)(F)F)cc1,-0.573% [at 42.5 µM] (inactive),
O=S1(=O)CC=CC1,,inactive
Clc1ccccc1-c1nc(-c2ccncc2)no1,0.0707% [at 42.5 µM] (inactive),
O=C1OC[C@H](Cc2cccc(O)c2)[C@H]1Cc1cccc(O)c1,0.982% [at 42.5 µM] (inactive),

SMILES,"viability change, negative = cytotoxic",Potency
N=C(N=C(N)N)N1CCOCC1,-0.378% [at 42.5 µM] (inactive),
CNC(C)=O,5.11% (inactive),
CCCCCN(CCCCC)C(=O)C(CCC(=O)O)NC(=O)c1ccc(Cl)c(Cl)c1 (stereo not given),-0.367% [at 42.5 µM] (inactive),
CNC(=S)N(C)C,,inactive
CCNC(=O)NCc1cccc(Cl)c1,-1.54% [at 42.5 µM] (inactive),
O=C(O)CN(CCN(CC(=O)O)CC(=O)O)CCN(CC(=O)O)CC(=O)O,8.32% [at 18.9 µM] (inactive),
Oc1cccc2cc3cccc(O)c3c(O)c12,-11.1% (inactive),
CCO[Si](CCCN=C=O)(OCC)OCC,13.3% (inactive),
N#CCC(=O)O,,inactive
O=C(O)CCCCCCCCCCCC(=O)O,,inactive
OCCCCCO,0.753% (inactive),
O=C(c1ccc(OCCN2CCCCC2)cc1)c1c(-c2ccc(O)cc2)sc2cc(O)ccc12,,inactive
CCC1CCC(CCC(=O)O)C1 (stereo not given),-0.894% (inactive),
CC1=CCC2CC1C2(C)C (stereo not given),,inactive
O=C(O)CCCC[P+](c1ccccc1)(c1ccccc1)c1ccccc1,5.18% [at 42.5 µM] (inactive),
c1ccc(SCCSc2ccccc2)cc1,-1.84% (inactive),
CCCCCCCC/C=C\CCCCCCCC(=O)OCC,5.22% (inactive),
CC(C)(C)c1nnc(NS(=O)(=O)c2ccccc2)s1,0.547% [at 42.5 µM] (inactive),
O=C1c2ccccc2-c2ccccc21,-13.2% (inactive),
CC(C)(C(=O)O)c1ccc(C(O)CCCN2CCC(C(O)(c3ccccc3)c3ccccc3)CC2)cc1 (stereo not given),-0.475% [at 42.5 µM] (inactive),
